Results filed as inconclusive are left out. Unmarked numbers belong to inactive results. Calls of active or inactive are those of the source. The call rests on the fitted dose curve; in most records, active means well fitted inhibition curve with a large enough effect; inconclusive means small, poorly fitted or top-dose-only effect; inactive means flat fitted curve, though single readings scatter.
Tests used:
HaCat [1] = assay: Cytotoxic Profiling of Annotated Libraries Using Quantitative High-Throughput Screening (AID 1296008); details: Five cell lines viability, CellTiter-Glo ATP luminescence, 48-72 h; max response: stronger effect = lower value; on max response: on the % scale 0 is the no-effect control and ±100 the full control effect
In short: (§1)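 Compounds were pin-transferred onto cells and incubated 48 or 72 hr at 37 degree Celsius, 95% humidity. CellTiter-Glo was added, plates sat 10 min at room temperature, then ATP-coupled luminescence was imaged as the viability read-out.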

NIH3T3 = assay: as above; details: Five cell lines viability, CellTiter-Glo ATP luminescence, 48-72 h; max response: stronger effect = lower value
In short: as §1

KB-3-1 = assay: as above; details: Five cell lines viability, CellTiter-Glo ATP luminescence, 48-72 h; max response: stronger effect = lower value
In short: as §1

HACAT [2] = assay: qHTS assay to identify novel small-molecules to repurpose for Merkel cell carcinoma treatment (AID 1296009); details: MCC and control cell lines, CellTiter-Glo viability, 72 h; at 44.8 µM (top of the series) unless noted
In short: (§2)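 Cells exposed to NPC (8-point) and MIPE (11-point) compound dilutions for 72 hr at 37 degree celsius; viability read by CellTiter-Glo luminescence, normalized to no-cell and DMSO in-plate controls.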

HEK293T = assay: as above; details: MCC and control cell lines, CellTiter-Glo viability, 72 h
In short: as §2
Further: nearly all actives have a fitted effect of over 60% in size.
Potency means the concentration at half of the fitted maximal effect.

## CC12CCC(OC3OC(CO)C(O)C(O)C3OC3OC(CO)C(O)C(O)C3O)CC1CCC1C2CCC2(C)/C(=C3/COC(=O)C3)CCC12O (stereo not given)
HaCat [1]
  max response: -19.3%
NIH3T3
  max response: -1.69%

## CS/C=C/C(=O)O[C@@H]1CCC2=CC(=O)C(=C(C)C)C[C@]2(C)[C@H]1C
HaCat [1]
  max response: -6.05%
NIH3T3
  max response: -13.9%

## O=c1nc(-c2ccccn2)sc2ccccc12
HaCat [1]
  outcome: inactive
KB-3-1
  max response: 3.79%
HACAT [2]
  outcome: inactive

## O=C(NCCN1CCN(c2cccc3ccc(O)cc23)CC1)c1ccc(F)cc1
HaCat [1]
  max response: -4.85%
NIH3T3
  max response: 3.66%

## C=C1C(=O)OC2CC(C)=C(C(C)CCCOC(C)=O)C(OC(=O)CC(C)CC)C12 (stereo not given)
HaCat [1]
  max response: -2.4%
NIH3T3
  max response: -17.5%

## Cc1ccc(F)cc1S(=O)(=O)N[C@@H]1CCN(Cc2ccc(OC(C)C)cc2)C1
HaCat [1]
  max response: -5.2%
NIH3T3
  max response: -14.7%

## CC[C@H]1OC(=O)[C@H](C)[C@@H](O[C@H]2C[C@@](C)(OC)[C@@H](O)[C@H](C)O2)[C@H](C)[C@@H](O[C@H]2O[C@H](C)C[C@H](N(C)C)[C@H]2O)[C@](C)(O)C[C@@H](C)C(=O)[C@H](C)[C@@H](O)[C@]1(C)O
HaCat [1]
  outcome: inactive
KB-3-1
  max response: 8.4%
HACAT [2]
  outcome: inactive [at 17.4 µM]

## O=C(N[C@@H]1CCCc2c1cnn2-c1ccc(F)cc1F)c1ccccn1
HaCat [1]
  max response: -21.6%
NIH3T3
  max response: 3.41%

## C=C1C(=O)O[C@@H]2/C=C(\C)CC/C=C(\C)CC[C@@H]12
HaCat [1]
  outcome: inactive
KB-3-1
  max response: -12.1%
HACAT [2]
  outcome: inactive

## CN(C)CCC(CSc1ccccc1)Nc1ccc(S(=O)(=O)NC(=O)c2ccc(N3CCN(Cc4ccccc4-c4ccc(Cl)cc4)CC3)cc2)cc1[N+](=O)[O-] (stereo not given)
HaCat [1]
  Potency: 23.1 µM (active)
NIH3T3
  max response: -12.9%

## OC(CC1c2ccccc2-c2cncn21)C1CCCCC1 (stereo not given)
HaCat [1]
  max response: -2.64%
NIH3T3
  max response: -17.5%

## C#CCNCc1cc2cc(OCc3ccccc3)ccc2[nH]1
HaCat [1]
  max response: -12.3%
NIH3T3
  max response: -24.7%

## O=C(CCl)Nc1cccc(NC2=NS(=O)(=O)c3ccccc32)c1
HaCat [1]
  outcome: inactive
KB-3-1
  Potency: 14.6 µM (active)
HACAT [2]
  outcome: inactive

## CC(=O)C1=CCC2C3CC=C4CC(O)CC(O)C4(C)C3C(O)CC12C (stereo not given)
HaCat [1]
  max response: 1.07%
NIH3T3
  outcome: inactive

## C=CC(=O)N1CCC(Oc2cc3c(Nc4ccc(Cl)c(Cl)c4F)ncnc3cc2OC)CC1
HaCat [1]
  max response: -116%
NIH3T3
  Potency: 14.6 µM (active)

## COc1ccc(C2=NC(c3ccc(Cl)cc3)C(c3ccc(Cl)cc3)N2C(=O)N2CCNC(=O)C2)c(OC(C)C)c1 (stereo not given)
HaCat [1]
  outcome: inactive
KB-3-1
  outcome: inactive
HACAT [2]
  outcome: inactive

## N#Cc1ccc(-c2ccc(S(=O)(=O)Nc3cccc(N)n3)cc2)cc1
HaCat [1]
  outcome: inactive
NIH3T3
  max response: -2.42%
HACAT [2]
  outcome: inactive

## Cc1cnc(-c2ccccc2C(C)C)nc1NCc1ccc(-n2ccnn2)cc1
HaCat [1]
  max response: -29.3%
NIH3T3
  max response: -17%

## CC[N+]1(C/C2=C/CCCCCC2)CCC(NC(=O)C2c3cc(Cl)ccc3Oc3ccc(Cl)cc32)CC1 (stereo not given)
HaCat [1]
  max response: -26%
NIH3T3
  outcome: inactive

## CC(=O)O[C@H]1CC2C(COC(=O)CC(C)C)=CO[C@@H](OC(=O)CC(C)C)C2[C@]12CO2 (stereo not given in full)
HaCat [1]
  max response: -12.1%
NIH3T3
  outcome: inactive

## CCOC(=O)N1CCC(CN(Cc2ccc(Cl)cc2)Cc2ccc([N+](=O)[O-])s2)C1 (stereo not given)
HaCat [1]
  max response: -2.73%
NIH3T3
  max response: -3.24%

## Cc1cc(-c2cc(OC(=O)c3ccccc3)ccc2Cl)cc2nnc(Nc3ccc(OCCN4CCCC4)cc3)nc12
HaCat [1]
  max response: 3.59%
NIH3T3
  max response: -28.4%

## Cc1cc(C(=O)Nc2cc(Oc3ccc4nc(NC(=O)C5CC5)cn4n3)ccc2C)n(C)n1
HaCat [1]
  Potency: 18.4 µM (active)
NIH3T3
  Potency: 5.17 µM (active)

## C[C@@H](c1ccc2nccn2c1)n1nnc2ncc(-c3cnn(C)c3)nc21
HaCat [1]
  max response: -13%
NIH3T3
  max response: -14.7%

## C=C1C(=O)O[C@@H]2/C=C(\CO)CC/C=C(/C=O)C[C@H](O)[C@@H]12
HaCat [1]
  max response: -0.314%
KB-3-1
  outcome: inactive
HEK293T
  Potency: 18.4 µM (active)

## O=C(Nc1ccc2[nH]c(=O)oc2c1)C(=O)N1CCC(Cc2ccc(F)cc2)CC1
HaCat [1]
  max response: 4.96%
NIH3T3
  max response: -23.6%

## C=C(C(=O)O[C@H]1C/C(C)=C/CC/C(CO)=C/[C@H]2OC(=O)C(=C)[C@H]12)C(O)CO (stereo not given in full)
HaCat [1]
  outcome: inactive
KB-3-1
  max response: -10.8%
HACAT [2]
  outcome: inactive

## C[C@@H]1O[C@@H](O[C@H]2[C@@H]3C=CO[C@@H](O[C@@H]4O[C@H](CO)[C@@H](O)[C@H](O)[C@H]4O)[C@@H]3[C@@]3(CO)O[C@@H]23)[C@H](O)[C@H](OC(=O)/C=C/c2ccccc2)[C@H]1O
HaCat [1]
  outcome: inactive
KB-3-1
  outcome: inactive
HACAT [2]
  outcome: inactive [at 17.4 µM]

## C=C1CC[C@@H](O)[C@]2(C)C[C@H]3OC(=O)C(=C)[C@H]3CC12 (stereo not given in full)
HaCat [1]
  outcome: inactive
KB-3-1
  max response: 1.13%
HACAT [2]
  outcome: inactive

## CC(=O)OC1CCC2(C)C(CCC3(C)C2CC=C2C4C(C)C(C)CCC4(C)CCC23C)C1(C)C(=O)O (stereo not given)
HaCat [1]
  max response: 3.45%
NIH3T3
  max response: -0.103%

## O=C(Nc1ccc(-n2nc(C(F)(F)F)cc2C(F)(F)F)cc1)c1ccncc1F
HaCat [1]
  max response: 3.3%
NIH3T3
  max response: 2.03%

## CC(=O)OC[C@]12[C@H](OC(C)=O)C(=O)[C@@H]3[C@@H](O)[C@@]14O[C@@]3(C)COC(=O)c1cccnc1[C@@H](C)[C@H](C)C(=O)O[C@@H]([C@H](O)[C@@H]2OC(C)=O)[C@]4(C)O
HaCat [1]
  outcome: inactive
NIH3T3
  max response: -17.4%
HACAT [2]
  outcome: inactive [at 17.4 µM]

Source: PubChem BioAssay (NCATS)
